Experimental findings from PubChem BioAssay (Tox21) are described below.

The target in test [1] is Thyrotropin-releasing hormone receptor (Homo sapiens) (UniProt P34981). As to the kind of experiment: qHTS assay to identify small molecule agonists of the thyrotropin-releasing hormone receptor (TRHR) signaling pathway (AID 1346891; calls by dose curve;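 note: HEK293 cells expressing TRHR with calcium dye readout; series mostly up to about 58 µM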). The gist of the method:
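In 1536-format, 1500 TRHR-Hek293 cells per well grew 18 h, took up calcium dye for 2 h at 37 °C, received compound, and were read kinetically; 15-point titrations, triplicates.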
For orientation: In qHTS, concentration-response curves come from the screen itself.

The nature of test [2]: Human pregnane X receptor (PXR) small molecule agonists, qHTS cell viability counter screen (AID 1346977). Note: nearly all actives have a fitted effect of over 50% in size. The gist of the method:
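Readout is CellTiter-Fluor fluorescence from PXR-Luc HepG2 cells. Plated cells rested 5hr, then were treated with compounds for 24hr at 37C and 5% CO2, with reagent present during the last hour.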

A short description of test [3]: Caspase-3/7 induction in HepG2 cells by small molecules, qHTS assay (AID 1346978). Note: nearly all actives have a fitted effect of over 15% in size. The gist of the method:
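Wild-type HepG2 cells (2,000/well) were settled 5 h at 37 C, 5% CO2, then exposed to compounds in DMSO for 17 h. Caspase-3/7 activity was read by luminescence 30 min after adding Caspase-Glo 3/7 reagent at room temperature.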

The nature of test [4]: Caspase-3/7 induction in CHO-K1 cells by small molecules, qHTS assay (AID 1346980). Note: nearly all actives have a fitted effect of over 15% in size. An outline of the steps:
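Wild-type cells were seeded at 1,500 per well and settled 5 hr at 37 C, 5% CO2, then exposed to DMSO-dissolved compounds for 17 hr. Caspase-Glo 3/7 reagent was added, and luminescence was read after 30min at room temperature.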

The target in test [5] is Cytochrome P450 2D6 (Homo sapiens) (UniProt P10635). As to the kind of experiment: Cytochrome P450 Family 2 Subfamily D Member 6 (CYP2D6) small molecule antagonists: luciferase reporter qHTS assay (AID 1671196). Note: nearly all actives have a fitted effect of over 50% in size. Note: potency is the fitted concentration of half-maximal effect. The gist of the method: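 Test chemicals meet CYP2D6 plus proluciferin substrate (10 min, RT); NADPH regenerating solution then drives turnover for 1 h. Detection reagent halts the reaction; luminescence measured after 20 min.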
Cytochrome P450 2D6 (Homo sapiens), sequence (P10635 whole entry, looked up): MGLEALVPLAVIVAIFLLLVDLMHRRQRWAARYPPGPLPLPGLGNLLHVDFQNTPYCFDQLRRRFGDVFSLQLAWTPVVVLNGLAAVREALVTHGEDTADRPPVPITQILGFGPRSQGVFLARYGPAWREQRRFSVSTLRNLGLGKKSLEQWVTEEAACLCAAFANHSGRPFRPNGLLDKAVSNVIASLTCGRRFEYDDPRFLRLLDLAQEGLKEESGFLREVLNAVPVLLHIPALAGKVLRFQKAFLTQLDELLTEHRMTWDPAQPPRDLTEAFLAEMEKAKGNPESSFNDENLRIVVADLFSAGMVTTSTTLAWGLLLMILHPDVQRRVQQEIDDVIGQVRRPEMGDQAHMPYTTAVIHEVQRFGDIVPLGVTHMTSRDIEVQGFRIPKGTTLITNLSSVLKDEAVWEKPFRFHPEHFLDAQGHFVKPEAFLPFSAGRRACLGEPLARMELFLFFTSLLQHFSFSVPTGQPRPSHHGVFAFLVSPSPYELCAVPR
In general terms: In a reporter assay the amount or activity of a reporter protein is the signal.

Test [6] deals with Cytochrome P450 2C9 (Homo sapiens) (UniProt P11712). As to the kind of experiment: Cytochrome P450 Family 2 Subfamily C Member 9 (CYP2C9) small molecule antagonists: luciferase reporter qHTS assay (AID 1671198). Note: nearly all actives have a fitted effect of over 50% in size. Note: potency is the fitted concentration of half-maximal effect. The gist of the method:
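CYP2C9 activity was measured with a P450-Glo proluciferin substrate. Enzyme–substrate mix was held with compound for 10 min at room temperature, then NADPH regeneration solution was added for 1 h at 37C. Luciferin product was read as luminescence.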

For test [7], the target named is Cytochrome P450 1A2 (Homo sapiens) (UniProt P05177). As to the kind of experiment: Cytochrome P450 Family 1 Subfamily A Member 2 (CYP1A2) small molecule antagonists: luciferase reporter qHTS assay (AID 1671199). Note: nearly all actives have a fitted effect of over 50% in size. Note: potency is the fitted concentration of half-maximal effect. The gist of the method: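 Steps: enzyme-substrate mix dispensed; test compounds and furafylline control pinned in; 10 min room temperature; NADPH regeneration solution added, 1 h; reaction stopped with luciferin detection reagent; luminescence read after 20 min.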
Cytochrome P450 1A2 (Homo sapiens), sequence (P05177 whole entry, looked up): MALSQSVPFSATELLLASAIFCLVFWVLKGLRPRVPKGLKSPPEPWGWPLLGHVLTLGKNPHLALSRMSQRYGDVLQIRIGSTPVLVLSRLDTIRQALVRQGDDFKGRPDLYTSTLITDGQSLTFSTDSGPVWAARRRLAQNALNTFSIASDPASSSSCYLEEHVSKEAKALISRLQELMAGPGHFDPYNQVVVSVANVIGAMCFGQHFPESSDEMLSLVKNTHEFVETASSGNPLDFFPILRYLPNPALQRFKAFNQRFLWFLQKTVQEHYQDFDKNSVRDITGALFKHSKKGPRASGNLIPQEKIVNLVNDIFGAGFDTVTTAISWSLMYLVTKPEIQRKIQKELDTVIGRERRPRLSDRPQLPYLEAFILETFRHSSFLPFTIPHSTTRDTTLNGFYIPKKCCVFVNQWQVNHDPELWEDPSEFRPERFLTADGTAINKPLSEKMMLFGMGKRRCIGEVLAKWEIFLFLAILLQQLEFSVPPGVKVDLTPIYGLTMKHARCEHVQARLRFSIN

Test [8] has as its target Voltage-gated inwardly rectifying potassium channel KCNH2 (Homo sapiens) (UniProt Q12809). As to the kind of experiment: Human Ether-a-go-go-Related Gene (hERG) channel small molecule antagonists: fluorescence cell-based qHTS assay (AID 1671200). The gist of the method: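 Measured: Tl+ flux via fluorescence (480/540 nm) in hERG-expressing U2OS cells after 1 h dye loading at room temperature.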
Background: hERG is a cardiac potassium channel; its block is linked to QT prolongation.

The target in test [9] is Cytochrome P450 3A4 (Homo sapiens) (UniProt P08684). As to the kind of experiment: Cytochrome P450 Family 3 Subfamily A Member 4 (CYP3A4) small molecule antagonists: luciferase reporter qHTS assay (AID 1671201). Note: nearly all actives have a fitted effect of over 50% in size. Note: potency is the fitted concentration of half-maximal effect. The gist of the method: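 Setup: enzyme-substrate mix, compound pin transfer, 10 min RT. Reaction: NADPH regeneration solution, 1 h RT. Readout: detection reagent stops turnover, luminescence measured after 20 min, expressed in relative luminescence units.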
Cytochrome P450 3A4 (Homo sapiens), sequence (P08684 whole entry, looked up): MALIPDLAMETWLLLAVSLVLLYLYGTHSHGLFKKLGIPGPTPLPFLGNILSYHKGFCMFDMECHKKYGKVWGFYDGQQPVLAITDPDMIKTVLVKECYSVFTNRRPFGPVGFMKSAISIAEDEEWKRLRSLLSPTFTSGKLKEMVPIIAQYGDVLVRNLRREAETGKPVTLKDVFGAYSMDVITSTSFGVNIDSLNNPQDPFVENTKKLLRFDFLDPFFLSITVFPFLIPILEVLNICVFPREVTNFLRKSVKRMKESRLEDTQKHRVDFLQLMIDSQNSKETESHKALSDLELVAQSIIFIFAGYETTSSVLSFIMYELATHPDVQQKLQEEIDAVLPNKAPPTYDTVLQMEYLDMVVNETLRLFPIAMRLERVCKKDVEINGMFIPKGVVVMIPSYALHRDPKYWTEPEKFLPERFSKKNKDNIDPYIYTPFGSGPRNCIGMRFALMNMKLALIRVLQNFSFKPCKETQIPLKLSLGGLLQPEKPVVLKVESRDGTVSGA

Test [10] in a line: Caspase-3/7 induction in HepG2 cells by small molecules, qHTS cell viability counter screen (AID 1346981). Note: series mostly up to about 92 µM; nearly all actives have a fitted effect of over 30% in size. An outline of the steps: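 In this quantitative HTS counter screen, compounds delivered in DMSO were left on unmodified HepG2 cells for 16 hr at 37 C. Viability was then determined fluorometrically with CellTiter-Fluor, in parallel with caspase-3/7 induction in the same wells.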

The target in test [11] is Cytochrome P450 2C19 (Homo sapiens) (UniProt P33261). As to the kind of experiment: Cytochrome P450 Family 2 Subfamily C Member 19 (CYP2C19) small molecule antagonists: luciferase reporter qHTS assay (AID 1671197). Note: nearly all actives have a fitted effect of over 65% in size. Note: potency is the fitted concentration of half-maximal effect. The gist of the method: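 Quantitative high-throughput screen of the Tox21 library using CYP2C19 with proluciferin substrate. Reaction: NADPH regeneration, 37C, 1 h, after 10 min compound preincubation at room temperature. Readout: luminescence.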
Cytochrome P450 2C19 (Homo sapiens), sequence (P33261 whole entry, looked up): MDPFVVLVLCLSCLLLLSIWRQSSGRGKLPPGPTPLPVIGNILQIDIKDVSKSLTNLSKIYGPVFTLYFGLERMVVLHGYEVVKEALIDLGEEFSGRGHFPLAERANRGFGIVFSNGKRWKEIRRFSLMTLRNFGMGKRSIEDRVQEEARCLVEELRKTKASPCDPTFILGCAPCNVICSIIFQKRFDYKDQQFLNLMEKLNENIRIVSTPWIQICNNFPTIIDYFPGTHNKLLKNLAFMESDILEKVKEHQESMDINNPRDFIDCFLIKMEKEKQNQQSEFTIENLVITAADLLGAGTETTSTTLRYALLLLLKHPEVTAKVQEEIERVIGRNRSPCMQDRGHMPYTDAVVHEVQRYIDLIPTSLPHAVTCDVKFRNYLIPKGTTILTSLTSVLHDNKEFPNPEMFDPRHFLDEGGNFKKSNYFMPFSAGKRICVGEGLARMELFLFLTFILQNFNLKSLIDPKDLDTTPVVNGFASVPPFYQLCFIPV

For test [12], the target named is Nuclear receptor subfamily 1 group I member 2 (Homo sapiens) (UniProt O75469). As to the kind of experiment: Human pregnane X receptor (PXR) small molecule agonists, qHTS assay (AID 1346982). Note: nearly all actives have a fitted effect of over 35% in size. Note: potency is the fitted concentration of half-maximal effect. The gist of the method:
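Reporter HepG2 cells expressing PXR-Luc are cultured in charcoal-stripped FBS (5%), treated with compounds for 24 hr at 37 C, and assayed by ONE-Glo luminescence after 30 min at room temperature.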

Test [13] can be described thus: Caspase-3/7 induction in CHO-K1 cells by small molecules, qHTS cell viability counter screen (AID 1346979). Note: nearly all actives have a fitted effect of over 35% in size. An outline of the steps: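 To flag cytotoxic compounds, treated CHO-K1 wild-type cells were given CellTiter-Fluor at 16hr and read fluorescently after 1hr at 37C; the caspase-3/7 luminescence was measured in these same wells.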
Test [14] has as its target Nuclear receptor subfamily 1 group I member 2 (Homo sapiens) (UniProt O75469). As to the kind of experiment: CYP3A4 induction through human pregnane X receptor (PXR) by small molecules, qHTS assay (AID 1346984). Note: nearly all actives have a fitted effect of over 40% in size. The gist of the method:
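Induction measured in HepG2-based DPX-2 cells co-expressing human PXR and a CYP3A4 promoter-driven luciferase. After a 24-hour compound exposure, cells received CYP3A4 luciferin substrate at 3uM final for 3 hours, and light output was then recorded.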

For test [15] the target is unchanged. As to the kind of experiment: Human pregnane X receptor (PXR) activation by small molecules, qHTS assay (AID 1346985). Note: nearly all actives have a fitted effect of over 40% in size. An outline of the steps: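 DPX-2 cells (HepG2 co-transfected with a PXR response element and a CYP3A4-promoter luciferase construct) were seeded at 2,000 per well, rested 5 hr at 37C, then exposed to DMSO-dissolved compounds for 24 hr. Activation was read as luciferase luminescence.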

Values without a mark were called inactive. Records with an inconclusive call do not appear. Calls of active or inactive are those of the source. Unless noted, calls come from the whole dose curve; as a rule, active = well fitted curve in the direction sought with a large enough effect in the repeat runs; inconclusive = weak or mixed curves; inactive = no such curve, though single readings can be large; an effect the other way counts as inactive or inconclusive.

Nuclear receptor subfamily 1 group I member 2 (Homo sapiens), sequence (O75469 whole entry, looked up): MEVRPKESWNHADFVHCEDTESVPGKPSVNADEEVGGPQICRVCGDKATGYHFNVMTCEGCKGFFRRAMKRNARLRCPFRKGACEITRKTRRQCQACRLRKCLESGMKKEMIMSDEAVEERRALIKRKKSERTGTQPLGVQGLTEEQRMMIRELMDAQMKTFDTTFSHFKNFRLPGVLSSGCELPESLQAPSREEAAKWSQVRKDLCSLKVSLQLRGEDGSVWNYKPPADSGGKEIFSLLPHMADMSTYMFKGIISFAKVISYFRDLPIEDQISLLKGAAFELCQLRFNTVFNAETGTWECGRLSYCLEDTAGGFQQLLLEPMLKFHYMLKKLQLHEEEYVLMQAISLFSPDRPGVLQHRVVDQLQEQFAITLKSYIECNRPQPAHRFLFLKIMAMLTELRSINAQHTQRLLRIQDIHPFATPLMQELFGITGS
Cytochrome P450 2C9 (Homo sapiens), sequence (P11712 whole entry, looked up): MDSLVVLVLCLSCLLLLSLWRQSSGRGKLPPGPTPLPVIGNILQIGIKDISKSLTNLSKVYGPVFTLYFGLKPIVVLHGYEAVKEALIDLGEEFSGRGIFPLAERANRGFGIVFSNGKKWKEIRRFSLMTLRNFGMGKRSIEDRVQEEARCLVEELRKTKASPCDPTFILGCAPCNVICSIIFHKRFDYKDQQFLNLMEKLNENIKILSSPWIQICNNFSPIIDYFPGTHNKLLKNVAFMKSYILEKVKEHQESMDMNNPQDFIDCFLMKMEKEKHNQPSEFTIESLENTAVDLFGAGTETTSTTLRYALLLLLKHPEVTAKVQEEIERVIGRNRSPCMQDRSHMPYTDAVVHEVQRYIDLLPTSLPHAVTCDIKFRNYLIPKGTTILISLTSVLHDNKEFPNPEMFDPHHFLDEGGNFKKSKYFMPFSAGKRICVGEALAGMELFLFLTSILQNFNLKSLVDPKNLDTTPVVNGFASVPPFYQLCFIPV
Voltage-gated inwardly rectifying potassium channel KCNH2 (Homo sapiens), sequence (Q12809 whole entry, looked up): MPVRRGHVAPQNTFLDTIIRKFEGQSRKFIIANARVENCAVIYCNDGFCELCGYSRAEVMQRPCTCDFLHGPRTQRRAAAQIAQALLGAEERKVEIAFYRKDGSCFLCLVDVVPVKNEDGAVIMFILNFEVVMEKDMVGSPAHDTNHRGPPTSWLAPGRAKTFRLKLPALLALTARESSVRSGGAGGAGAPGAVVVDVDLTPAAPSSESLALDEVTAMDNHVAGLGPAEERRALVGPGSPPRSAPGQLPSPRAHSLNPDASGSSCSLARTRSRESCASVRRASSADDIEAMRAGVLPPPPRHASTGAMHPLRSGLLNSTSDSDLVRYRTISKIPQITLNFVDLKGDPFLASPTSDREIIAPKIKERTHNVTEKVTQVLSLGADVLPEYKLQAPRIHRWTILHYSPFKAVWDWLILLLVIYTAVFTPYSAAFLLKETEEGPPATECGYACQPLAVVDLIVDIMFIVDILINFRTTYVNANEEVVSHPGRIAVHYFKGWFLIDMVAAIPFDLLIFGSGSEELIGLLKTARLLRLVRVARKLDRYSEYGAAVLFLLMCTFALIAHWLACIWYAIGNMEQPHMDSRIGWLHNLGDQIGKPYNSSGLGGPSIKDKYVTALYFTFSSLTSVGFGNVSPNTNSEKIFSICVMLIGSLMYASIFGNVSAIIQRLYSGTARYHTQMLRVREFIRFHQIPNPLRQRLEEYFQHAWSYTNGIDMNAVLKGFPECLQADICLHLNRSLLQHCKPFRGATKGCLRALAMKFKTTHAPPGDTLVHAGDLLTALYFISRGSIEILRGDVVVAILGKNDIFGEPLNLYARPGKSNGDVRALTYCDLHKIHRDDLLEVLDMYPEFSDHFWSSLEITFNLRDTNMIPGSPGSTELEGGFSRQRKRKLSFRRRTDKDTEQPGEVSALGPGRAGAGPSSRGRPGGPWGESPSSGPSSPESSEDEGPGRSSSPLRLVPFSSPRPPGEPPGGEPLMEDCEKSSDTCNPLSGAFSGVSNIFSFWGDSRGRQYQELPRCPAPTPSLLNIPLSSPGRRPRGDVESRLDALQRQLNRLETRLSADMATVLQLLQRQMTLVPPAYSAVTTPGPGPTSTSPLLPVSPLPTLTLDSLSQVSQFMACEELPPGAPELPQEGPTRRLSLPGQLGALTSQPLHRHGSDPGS
Thyrotropin-releasing hormone receptor (Homo sapiens), sequence (P34981 whole entry, looked up): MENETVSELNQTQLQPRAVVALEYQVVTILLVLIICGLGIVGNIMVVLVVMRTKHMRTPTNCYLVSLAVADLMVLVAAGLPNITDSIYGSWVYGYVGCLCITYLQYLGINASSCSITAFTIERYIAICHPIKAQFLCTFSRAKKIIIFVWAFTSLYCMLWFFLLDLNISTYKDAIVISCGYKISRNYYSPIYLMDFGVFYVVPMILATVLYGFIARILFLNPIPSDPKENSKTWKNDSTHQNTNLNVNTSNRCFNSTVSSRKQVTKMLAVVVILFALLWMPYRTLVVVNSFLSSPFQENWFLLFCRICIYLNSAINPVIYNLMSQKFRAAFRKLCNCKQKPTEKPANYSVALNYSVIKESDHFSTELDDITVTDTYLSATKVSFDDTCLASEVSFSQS

Consider `O=C(O)Cc1cc(I)c(Oc2cc(I)c(O)c(I)c2)c(I)c1`, for which the molecule was called inactive in [1], in test [3] and in test [4]. Also, the Potency entry in test [2], in [5], in test [7], in test [8] and in test [9] was “inactive” throughout. For the same molecule, the Potency in [6] was 34.9 µM (active).

Regarding `CCn1c(=O)c2c(nc(/C=C/c3ccc(OC)c(OC)c3)n2C)n(CC)c1=O`, the result in [1], in [3] and in test [10] was inactive. The Potency result in test [2], in [5], in test [7] and in [8] was “inactive” each time.

Consider `CC12CCC(CC1=O)C2(C)C` (stereo not given), for which the outcome in test [1], in test [3] and in [10] was inactive. The Potency result in test [2], in test [5], in [11], in [6], in [7] and in test [8] was “inactive” each time.

In the case of `CC1=CCC2C(C1)C2(C)C` (stereo not given), the molecule was classed as inactive in [1], in test [3] and in test [10]. Further, the Potency entry in test [2], in test [5] and in [8] was “inactive” throughout. Besides, the Potency was 48.6 µM (active) in test [12], 39.9 µM (active) in test [11], 63.3 µM (active) in test [6] and 15.9 µM (active) in [9].

`CCCCc1ccc2cccc(S(=O)(=O)O)c2c1`: the Potency result in test [2], in test [13], in test [12], in test [5], in [11] and in test [8] was “inactive” throughout. Moreover, the Potency entry in [9] was “inactive”. Further, the result in [3], in [4] and in test [10] was inactive. In [6], the Potency was 37.3 µM (active).

`CCCOc1ccccc1-c1nc2n[nH]nc2c(=O)[nH]1`: the outcome in test [1], in test [3], in test [4] and in [10] was inactive. For the same molecule, the Potency entry in test [2], in [5], in test [11], in test [6] and in [9] was “inactive” throughout.

As for `NC(=O)Nc1nc2ccccc2[nH]1`, the Potency entry in test [2], in test [13], in test [12], in test [8] and in test [9] was “inactive” each time. Besides, the call in test [3], in [4] and in test [10] was inactive. The Potency was 31.5 µM (active) in [5], 39.6 µM (active) in test [11] and 39.6 µM (active) in test [7].

As to `Fc1ccccc1-c1ccccc1`, the Potency result in [2], in test [13], in test [12], in test [5], in test [11] and in [6] was “inactive” in each case. The Potency result in test [9] is “inactive”. Besides, the result in test [3], in test [4] and in [10] was inactive. In addition, the Potency in test [7] was 40.8 µM (active).

On to `O=C(O)CCNC(=O)c1ccc(N=Nc2ccc(O)c(C(=O)O)c2)cc1`, for which the molecule was classed as inactive in test [1], in test [3] and in test [4]. Besides, the Potency result in test [2], in test [12], in [14], in [15], in test [5] and in test [11] was “inactive” throughout. The Potency entry in test [7] and in test [9] was “inactive” throughout.

As to `Cc1cc(C)cc(OCC2CNC(=O)O2)c1` (stereo not given), the Potency entry in test [2], in test [13], in test [12], in [14], in [15] and in test [5] was “inactive” each time. Besides, the Potency result in test [11], in [6], in [8] and in test [9] was “inactive” throughout. Further, the molecule was classed as inactive in test [3], in test [4] and in test [10].

Take `NC(CS)C(=O)O` (stereo not given): the Potency entry in test [2], in test [13], in test [12], in test [14], in [15] and in [5] was “inactive” each time. In addition, the Potency entry in test [11], in test [6], in [8] and in test [9] was “inactive” throughout. For the same molecule, the outcome in test [3], in test [4] and in test [10] was inactive. Moreover, the Potency in test [7] was 17.4 µM (active).
